This is a sample that favours compounds with a hit; in the whole collection about 2.3% have one here.
GLS inhibitor: blocks human kidney-isoform glutaminase activity. O94925. GLS enzymatic activity, qHTS titration. Potency, µM (series often up to 45.5 µM), without a hit: at the highest dose activity change, negative = inhibition, usual class: inhibitors. 410,000 compounds, 0.21% hits. AID 624170; also: % is scaled to controls: 0 for no effect and ±100 for the full control effect
Target sequence (O94925 whole entry, looked up, canonical isoform): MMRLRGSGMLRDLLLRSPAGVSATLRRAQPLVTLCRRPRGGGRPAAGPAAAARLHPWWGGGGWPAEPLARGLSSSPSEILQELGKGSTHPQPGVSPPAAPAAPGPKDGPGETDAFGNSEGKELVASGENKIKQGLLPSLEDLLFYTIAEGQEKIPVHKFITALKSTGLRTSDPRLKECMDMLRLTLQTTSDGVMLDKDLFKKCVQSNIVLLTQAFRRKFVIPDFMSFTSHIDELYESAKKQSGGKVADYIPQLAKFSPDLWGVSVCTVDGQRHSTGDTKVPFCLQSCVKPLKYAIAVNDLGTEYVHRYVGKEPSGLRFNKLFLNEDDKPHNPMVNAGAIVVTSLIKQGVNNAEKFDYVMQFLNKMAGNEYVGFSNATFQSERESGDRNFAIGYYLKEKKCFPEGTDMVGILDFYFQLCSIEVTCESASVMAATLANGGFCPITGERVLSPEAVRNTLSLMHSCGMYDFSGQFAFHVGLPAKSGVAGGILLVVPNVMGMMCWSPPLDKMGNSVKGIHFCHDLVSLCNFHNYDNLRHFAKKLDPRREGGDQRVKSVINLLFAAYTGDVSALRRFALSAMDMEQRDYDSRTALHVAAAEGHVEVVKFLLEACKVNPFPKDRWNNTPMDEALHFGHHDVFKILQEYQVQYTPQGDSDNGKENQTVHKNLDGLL
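Coupled fluorescence readout: glutamate oxidase/HRP/Amplex Red detect glutamate formed by hKGA from L-glutamine (1 mM solution added). Buffer 45 mM KH2PO4 pH 8.2, 0.02% Tween-20; reads at t0 and 30 min RT.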
GLP-1R inv ag: inverse agonists of human GLP-1 receptor. 410,000 compounds, 1.6% hits. HEK293 GLP-1R CRE-luciferase, luminescence, 24 h; GLP-1R form is constitutively active. P43220. Potency, µM (series often up to 38.3 µM), for the others: top-dose activity change, negative = inhibition, usual class: inhibitors; also: % is scaled to controls: 0 for no effect and ±100 for the full control effect; nearly all actives have a fitted effect of over 55% in size
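Seeding at 200 cells/uL, 12 h culture, 24 hr compound treatment, then luciferase reagent and a luminescence read; cells are HEK293 stably expressing a constitutively active GLP-1R plus cAMP-responsive luciferase.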
GRP78 ERSR act: ER stress response induction in glioma. Potency, µM, for the others: at the highest dose activation, hits mostly activators. 420,000 compounds, 0.02% hits. U87-MG GRP78 promoter luciferase reporter, 16 h; also: series mostly up to about 76 µM; % of control where 0% means no effect; nearly all actives have a fitted effect of over 35% in size
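Stably transfected U87-MG glioma cells carrying a GRP78-based luciferase sensor; 16 h compound incubation. Luminescence end-point read 10 min after Bright-Glo addition at room temperature.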
PTHR1 agonist: agonists of human PTHR1 parathyroid hormone receptor; Q03431; HEK293 GP2 PTHR1 cells, GloSensor cAMP luminescence, 1 h; Potency, µM (highest dose often 115 µM), inactives show top-dose activation, actives largely listed as activators; 410,000 compounds, 0.075% hits; also: nearly all actives have a fitted effect of over 55% in size
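HEK-293-derived GP2 cells expressing PTHR1 and a GloSensor cAMP reporter, 3,000/well, plated overnight, given luciferin plus IBMX (each 0.5 mM as added) for 1 h at 37 °C, then compound for 1 h at 37 °C. Luminescence was read after 15 min at room temperature.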
ALOX12 inh: blocks human arachidonate 12S-lipoxygenase | AID 1671190 | Potency, µM (doses to about 108 µM), inactives show at the top dose activity change, negative = inhibition, usual class: inhibitors | purified 12hLO, xylenol orange hydroperoxide absorbance | 580,000 compounds, 1.1% hits | P18054; also: % is scaled to controls: 0 for no effect and ±100 for the full control effect
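Purified human 12hLO (150 nM final) in 25 mM Hepes, 0.01% Triton X-100, pH 7.0 was preincubated 15 min at room temperature with compound. Then 40 uM arachidonic acid was added, 30 min. Hydroperoxide was read by Fe-XO absorbance ratio 573/405 nm.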
GLP1R ag: GLP-1 receptor (human) agonism. P43220. HEK293 GLP-1R CRE-luciferase, luminescence, 4-6 h; cells express a hypersensitive GLP-1R form. Potency, µM (highest dose often 45.6 µM), for the others: at the highest dose activation, usual class: activators. 380,000 compounds, 0.007% hits. AID 624172; also: % of control where 0% means no effect
* marks the source's active call; other numbers are inactive results; i = inactive; ? = inconclusive; . = no result given; [ ] = another dose, or the depositor's remark. Calls follow the shape of the dose curve; as a rule, active = well fitted curve in the direction sought with a large enough effect; inconclusive = small, poorly fitted or top-dose-only effect, or another doubt; inactive = no such curve, though single readings can be large; an effect the other way counts as inactive or inconclusive. Potency is read from the fitted curve at half-maximal effect.

SMILES	GLS inhibitor	GLP-1R inv ag	GRP78 ERSR act	PTHR1 agonist	ALOX12 inh	GLP1R ag
O=C(Cn1cnc2ccc(Cl)cc2c1=O)N(C1CCCC1)C1CCS(=O)(=O)C1 (configuration not stated)	.	.	.	.	-1%	.
CCC(C)(C)C1CCC(NC(=O)Cc2cc(OC)c(OC)c(OC)c2)CC1 (configuration not stated)	.	.	.	.	5%	.
Cc1cc(C)c(C(=O)/C=C/c2ccc(C(C)C)cc2)c(=O)[nH]1	-2%	1.4µM*	-11%	-18%	-17%	-3%
Cc1[nH]n2c(=O)cc(-c3ccc(Cl)cc3)nc2c1-c1ccccc1	24%	2.8µM*	2%	-32%	40µM*	-16%
Fc1ccc(-c2nc3ccc(Br)cn3c2Cc2ccccc2C(F)(F)F)cc1	10%	?	4%	-23%	18µM*	-1%
COc1ccccc1N1C(=O)c2cccnc2C1=O	-1%	8%	-2%	-23%	0%	-3%
C=CCOc1ccccc1CN1CCC(C(=O)Nc2cccc(-c3ccn[nH]3)c2)CC1	-2%	7.9µM*	1%	-10%	2%	-7%
CC1=C(C(=O)OC2CCCCC2)C(c2ccco2)C2=C(CC(C)(C)CC2=O)N1 (configuration not stated)	1%	8.9µM*	-4%	-17%	-9%	1%
Cc1cccc(C2=NN(c3ccc(Br)cc3)[C@@H](C(=O)N3CCOC3=O)[C@@H]2c2ccc(F)cc2)c1	-4%	8.9µM*	-1%	i	-28%	-3%
CC1CCC(NC(=O)c2ccc3c(c2)OCO3)CC1 (configuration not stated)	0%	4µM*	-9%	-40%	124%	0%
N#CC1=C(N)n2c(s/c(=C\c3ccco3)c2=O)=C(C#N)C1c1ccco1 (configuration not stated)	11µM*	40%	-3%	-25%	13µM*	0%
CC(C)(C)C(=O)NNC(=O)c1cc(C(C)(C)C)nn1Cc1ccccc1	-6%	?	-1%	-5%	80%	11%
O=C(CSc1nc(-c2ccco2)cc(C(F)(F)F)n1)Nc1ccc2c(c1)OCO2	0%	?	-1%	i	8%	-7%
O=C(Nc1ccc(Cl)c([N+](=O)[O-])c1)C(Sc1ccccc1)c1ccccc1 (configuration not stated)	4%	8.9µM*	-1%	-32%	-20%	-1%
Cc1cccc(NS(=O)(=O)c2c(C)nn(C)c2C)c1C	.	.	.	.	1%	.
Oc1[nH]c2ccccc2c1N=NC(=S)N1CCOCC1	10%	?	6%	?	.	2%
CCN1CCN(S(=O)(=O)c2ccc(S(=O)(=O)N(CC)Cc3ccccc3)cc2)CC1	10%	-1%	2%	-8%	1.4µM*	-6%
N=C(N)SCc1ccc(Cl)cc1Cl	13%	7.1µM*	-7%	i	?	-8%
O=C(O)c1cc(Cl)c2c(c1)OCO2	20µM*	3%	-1%	i	-18%	-7%
COc1cc(OC)cc(-c2c(-c3ccc(F)cc3)c3cc(Br)ccc3n2C)c1	-5%	7.9µM*	-3%	-3%	-38%	-3%
CCSc1nc2c(c(=O)[nH]c(=O)n2C)n1Cc1ccccc1Cl	.	.	.	.	32µM*	.
COc1ccc2cc(CNc3ccc(C)cc3)c(=O)n(CC(=O)Nc3cccc(Cl)c3C)c2c1	-7%	-3%	3%	-2%	90%	7%
COCCn1c(C)c(C)c(S(=O)(=O)c2ccc(F)cc2)c1NC(=O)c1cccs1	.	.	.	.	-25%	.
Nc1nccnc1C(=O)NCc1ccnc(OCc2ccccc2)c1	.	.	.	.	33%	.
O=c1cc(-c2cc3ccccc3o2)c2cc3c(cc2o1)CCC3	.	.	.	.	-2%	.
SMILES	GLS inhibitor	GLP-1R inv ag	GRP78 ERSR act	PTHR1 agonist	ALOX12 inh	GLP1R ag
COc1ccnc2c1c(=O)n(Cc1ccccc1Cl)c(=O)n2C	13µM*	8%	-3%	-15%	11%	21%
COc1ccc(C2=CC(c3cccc(C)c3)n3nnnc3N2)cc1 (configuration not stated)	3%	-3%	-4%	-5%	1%	.
O=C(Nc1ccc(N2CCOCC2)c(S(=O)(=O)Nc2ccccc2Cl)c1)c1ccc(F)cc1	-1%	10µM*	-3%	-34%	?	1%
COc1nc(C(=O)N2CCN(CC(F)(F)F)CC2)cc2ccccc12	.	.	.	.	-2%	.
Cc1nn(Cc2cccc(C(=O)NC3CCCCC3)c2)c(C)c1Cl	8%	10µM*	7%	-40%[57.5 µM]	-11%	2%
CCCC(=O)Nc1nnc(Cc2ccccc2F)s1	.	.	.	.	3%	.
CC(=O)c1ccc(NC(=O)Cn2cc(S(=O)(=O)Cc3cccc(Cl)c3)c3ccccc32)cc1	-4%	10µM*	-7%	-38%	-19%	.
N#Cc1c(N)n[nH]c1-c1cc2c([nH]1)CCCC2	20%	0%	-1%	i	-22%	3%
C=CCOc1cccc(N)c1	.	.	.	.	24%	.
CC(C(=O)Nc1ccc(F)cc1)n1nnc2sc(-c3ccccc3)cc2c1=O (configuration not stated)	.	.	.	.	32µM*	.
CC(C)(C)c1ccc(OCCCC(=O)NNC(=O)c2ccccc2O)cc1	0%	13µM*	-5%	i	?	3%
CC(C1SC(=S)NC1=O)C1SC(=S)NC1=O (configuration not stated)	-19%	-9%	-6%	i	13µM*	-3%
O=C(c1ccccc1)c1nn(-c2ccc(Cl)cc2)c(=O)cc1C(F)(F)F	-5%	4µM*	-10%	-11%	15%	30%
COc1ccccc1C1CN=NC12CCCc1ccccc1C2=O (configuration not stated)	-1%	7.1µM*	-6%	-40%	39%	-6%
O=C(NCC(c1ccco1)N1CCCC1)c1cc(S(=O)(=O)N2CCCCC2)ccc1Cl (configuration not stated)	7%	?	-1%	i	40%	9%
CCOc1ccc(Nc2nc(-c3cc(C)ccc3C)cs2)cc1	.	.	.	.	3%	.
COc1cc2c(cc1OC)/C(=C/c1ccc(Br)cc1)C(=O)OC2	13%	11µM*	-5%	i	?	11%
CCCc1noc(-c2cn(C3CCN(C(=O)c4ccc(F)c(F)c4)CC3)nn2)n1	.	.	.	.	-15%	.

Source: PubChem BioAssay
